From PubChem
A selection: hits, their analogues and other compounds. The true share with any hit is near 4.2%.
PfHsp90 yeast 2 – growth inhibition of yeast expressing Plasmodium Hsp90; S. cerevisiae expressing PfHsp90, BacTiter-Glo ATP, 48 h; yeast lacking PDR1 and PDR3 efflux regulators; inhibition, % at 9.4 µM; 310,000 tested, 0.32% active; AID 504621;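 active means every replicate shows inhibition above about 80%, whatever the replicate mean, limit read from the data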
tim23-1 inh – inhibits growth of tim23-1 mutant yeast. S. cerevisiae tim23-1 growth, BacTiter-Glo luminescence, 24 h. inhibition, % at 20 µM. 330,000 tested, 1.3% active. AID 463212;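 active means growth inhibition of the mutant yeast at or above 50%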;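 further: temperature-sensitive mutant grown at 25 °C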
TIM10 inh – TIM10 yeast growth inhibition; 330,000 tested, 1.4% active; AID 463195; inhibition, % at 10 µM; S. cerevisiae TIM10 strain growth, BacTiter-Glo luminescence, 24 h;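 active means inhibition of 40% or more at the single tested concentration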;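 further: wild-type TIM10 isogenic control strain grown at permissive 25 °C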
NALP1 inh – blocks the NALP1 inflammasome reconstituted in yeast | S. cerevisiae NALP1/ASC/caspase-1 growth, X-gal OD620, 72 h | inhibition, % at 10 µM | 280,000 tested, 0.61% active; in the data active means inhibition mostly above about 24%, no sharp cut-off; inactive means mostly below about 32%
tim10-1 inh – inhibits growth of tim10-1 mutant yeast. inhibition, % at 20 µM. 330,000 tested, 2.2% active. AID 463190. S. cerevisiae tim10-1 ts strain growth, BacTiter-Glo, 24 h;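 active means inhibition of at least 40%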;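 further: mutant grown at 25 °C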
NLRP3 yeast inh – inhibitors of NALP3 inflammasome in yeast | Yeast reconstituted NLRP3/ASC/caspase-1, beta-gal luminescence, 24 h | inhibition, % at 10 µM | 330,000 tested, 0.39% active | AID 2825;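 active means inhibition of 50% or more; inactive means inhibition below 50%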
A number is an active result.

For CCCCC(=O)NC(c1ccco1)c1cc(Cl)c2cccnc2c1O (stereo not given) the results were PfHsp90 yeast 2 105, tim23-1 inh inactive, TIM10 inh inactive, NALP1 inh inactive, tim10-1 inh inactive and NLRP3 yeast inh inactive.
`CN(C)S(=O)(=O)NCC1CCCN(Cc2cc3ccccc3s2)C1` (stereo not given) gave PfHsp90 yeast 2 inactive.
CCN(C(=O)COC(=O)c1ccccc1Oc1ccccc1)c1c(N)n(Cc2ccccc2)c(=O)[nH]c1=O was read as PfHsp90 yeast 2 inactive.
`CCOc1ccc(/C=C2\C(=O)c3ccccc3OC2c2ccccc2)cc1` (stereo not given) gave PfHsp90 yeast 2 inactive, tim23-1 inh inactive, TIM10 inh inactive, NALP1 inh 27.5, tim10-1 inh inactive and NLRP3 yeast inh inactive.
COc1ccc(CNCC(O)(c2ccccc2)c2ccc(Cl)cc2)cc1 (stereo not given) was read as PfHsp90 yeast 2 inactive, tim23-1 inh inactive, TIM10 inh inactive, NALP1 inh 57, tim10-1 inh inactive and NLRP3 yeast inh inactive.
Screening COc1ccc(C(=Cc2cc(OC)c(OC)cc2[N+](=O)[O-])C(=O)O)cc1 returned PfHsp90 yeast 2 inactive.
Screening Cc1ccc(C)c(S(=O)(=O)Nc2nc3ccc(S(N)(=O)=O)cc3s2)c1 returned PfHsp90 yeast 2 inactive, tim23-1 inh inactive, TIM10 inh inactive, NALP1 inh inactive, tim10-1 inh inactive and NLRP3 yeast inh inactive.
`CCC(=O)Nc1ccc(C(=O)OCc2ccc(Cl)c(Cl)c2)cc1` gave PfHsp90 yeast 2 inactive, tim23-1 inh inactive, TIM10 inh inactive, NALP1 inh inactive, tim10-1 inh inactive and NLRP3 yeast inh inactive.
Nc1ccc(C#Cc2ccc3sc4ccccc4c(=O)c3c2)cc1 was read as PfHsp90 yeast 2 inactive, tim23-1 inh inactive, TIM10 inh inactive, tim10-1 inh inactive and NLRP3 yeast inh inactive.
COc1cccc(NC(=O)C23CCC(C)(C(=O)O2)C3(C)C)c1 (stereo not given) was read as PfHsp90 yeast 2 inactive, tim23-1 inh inactive, TIM10 inh inactive, NALP1 inh 38.8, tim10-1 inh inactive and NLRP3 yeast inh inactive.
Screening Cc1cccc(N2CCN(C(=O)Cn3sc4nc(C)cc(C)c4c3=O)CC2C)c1 (stereo not given) returned PfHsp90 yeast 2 167, tim23-1 inh inactive, TIM10 inh inactive, NALP1 inh inactive, tim10-1 inh inactive and NLRP3 yeast inh inactive.
For CCCOc1ccc(C(=O)N/N=C/c2ccc(-c3ccc(S(=O)(=O)Nc4ncccn4)cc3)o2)cc1 the results were PfHsp90 yeast 2 inactive, tim23-1 inh inactive, TIM10 inh inactive, NALP1 inh 42.7, tim10-1 inh inactive and NLRP3 yeast inh inactive.
Cc1ccc(C(=O)NN2CCOCC2)cc1 was read as PfHsp90 yeast 2 inactive, tim23-1 inh inactive, TIM10 inh inactive, NALP1 inh inactive, tim10-1 inh inactive and NLRP3 yeast inh inactive.
`Cc1cccc(Cn2c(C(C)(C)C)cc3cccnc32)c1` gave PfHsp90 yeast 2 inactive, tim23-1 inh inactive, TIM10 inh inactive, NALP1 inh 48.2, tim10-1 inh inactive and NLRP3 yeast inh inactive.
O=C(C1=C[C@H](c2csc3ccccc23)C[C@H](OCCCCO)O1)N1CCN(Cc2ccccc2)CC1 was read as tim23-1 inh inactive, TIM10 inh inactive, NALP1 inh 30, tim10-1 inh inactive and NLRP3 yeast inh inactive.
CCN(CC)C1CC(=O)N(c2ccc(Br)cc2)C1=O (stereo not given) was read as PfHsp90 yeast 2 112, tim23-1 inh inactive, TIM10 inh inactive, NALP1 inh inactive, tim10-1 inh inactive and NLRP3 yeast inh inactive.
`O=C1C2C3C=CC(CNS(=O)(=O)c4ccccc4)(O3)C2C(=O)N1c1ccc(Cl)cc1` (stereo not given) gave PfHsp90 yeast 2 105.3, tim23-1 inh inactive, TIM10 inh inactive, NALP1 inh inactive, tim10-1 inh inactive and NLRP3 yeast inh inactive.
O=C(CCN1C(=O)C2CC=C(Cl)CC2C1=O)NC1CCCCC1 (stereo not given) was read as PfHsp90 yeast 2 inactive, tim23-1 inh inactive, TIM10 inh inactive, NALP1 inh 42, tim10-1 inh inactive and NLRP3 yeast inh inactive.
Cc1ccc(NCc2ccncc2)c(Br)c1 was read as PfHsp90 yeast 2 inactive, tim23-1 inh inactive, TIM10 inh inactive, NALP1 inh 32, tim10-1 inh inactive and NLRP3 yeast inh inactive.
O=C(NCc1nc2ccccc2[nH]1)C1=C[C@@H](C2CCCCC2)C[C@@H](OCCCCO)O1 was read as PfHsp90 yeast 2 inactive, tim23-1 inh inactive, TIM10 inh inactive, NALP1 inh inactive, tim10-1 inh inactive and NLRP3 yeast inh inactive.
COCCN(C(=O)Nc1ccccc1OC)c1nc2ccccc2s1 was read as PfHsp90 yeast 2 inactive, tim23-1 inh inactive, TIM10 inh inactive, NALP1 inh inactive, tim10-1 inh inactive and NLRP3 yeast inh inactive.
Cn1c(=O)c2c(SCc3cccnc3)nc(CC(C)(C)C)nc2n(C)c1=O was read as PfHsp90 yeast 2 inactive, tim23-1 inh inactive, TIM10 inh inactive, NALP1 inh inactive, tim10-1 inh inactive and NLRP3 yeast inh inactive.
For CCCCN(CC)CCNC(=O)CCC(=O)Nc1ccc2nc(N3CCN(C)CC3)cc(C)c2c1 the results were PfHsp90 yeast 2 inactive, tim23-1 inh inactive, TIM10 inh inactive, NALP1 inh 36, tim10-1 inh inactive and NLRP3 yeast inh inactive.
CCOC(=O)C1=C(C)Nc2nnnn2C1c1c[nH]c2ccccc12 (stereo not given) was read as tim23-1 inh inactive, TIM10 inh inactive, NALP1 inh 46, tim10-1 inh inactive and NLRP3 yeast inh inactive.
For O=C(O)/C=C/S(=O)(=O)c1ccc2ccccc2c1 the results were PfHsp90 yeast 2 inactive, tim23-1 inh inactive, TIM10 inh inactive, tim10-1 inh inactive and NLRP3 yeast inh inactive.
C/C(=N\Nc1nc2ccccc2s1)c1ccc(Br)s1 was read as PfHsp90 yeast 2 115, tim23-1 inh inactive, TIM10 inh inactive, NALP1 inh inactive, tim10-1 inh inactive and NLRP3 yeast inh inactive.
`Cc1ccc(CNC(=O)c2ccc(Cl)c(S(=O)(=O)N3CCCCC3)c2)cc1` gave tim23-1 inh inactive, TIM10 inh inactive, tim10-1 inh inactive and NLRP3 yeast inh inactive.
For COc1ccc(Cl)cc1C(Nc1cccnc1)c1ccc2cccnc2c1O (stereo not given) the results were PfHsp90 yeast 2 104, tim23-1 inh inactive, TIM10 inh inactive, NALP1 inh inactive, tim10-1 inh inactive and NLRP3 yeast inh inactive.
CN1C(=O)C(CC(=O)Nc2ccc(F)cc2)N(NC(=O)c2cccc(F)c2)C1=S (stereo not given) was read as PfHsp90 yeast 2 inactive, tim23-1 inh inactive, TIM10 inh inactive, NALP1 inh inactive, tim10-1 inh inactive and NLRP3 yeast inh inactive.
`O=C(NC1(C(F)(F)F)C(=O)Nc2c1c(=O)[nH]c(=O)n2-c1ccccc1)c1ccncc1` (stereo not given) gave PfHsp90 yeast 2 inactive, tim23-1 inh inactive, TIM10 inh inactive, tim10-1 inh inactive and NLRP3 yeast inh inactive.
CCOC(=O)C1CCCN(C2CC(=O)N(c3ccccc3)C2=O)C1 (stereo not given) was read as PfHsp90 yeast 2 inactive, tim23-1 inh inactive, TIM10 inh inactive, NALP1 inh inactive, tim10-1 inh inactive and NLRP3 yeast inh inactive.
Screening Cc1cc(C)cc(N2C(=O)C3C4C=CC(C4)C3C2=O)c1 (stereo not given) returned PfHsp90 yeast 2 inactive, tim23-1 inh inactive, TIM10 inh inactive, NALP1 inh 38, tim10-1 inh inactive and NLRP3 yeast inh inactive.
